# Assay results from PubChem BioAssay (NCATS).
# Inconclusive results are not listed. Active and inactive are the calls of the source. Unless noted, calls come from the whole dose curve; as a rule, active = well fitted curve in the direction sought with a large enough effect; inconclusive = small, poorly fitted or top-dose-only effect, or another doubt; inactive = no such curve, though single readings can be large; an effect the other way counts as inactive or inconclusive.
# Columns and labels:
# [1] = biological target: Lysosomal acid glucosylceramidase (Homo sapiens) (UniProt P04062); assay: Glucocerebrosidase-p2 (AID 348; in the data active = potency below about 10 µM; note: potency is the fitted concentration of half-maximal effect); details: purified GBA, blue fluorogenic substrate, 40 min
# Summary of the method: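 Normal human glucocerebrosidase (0.2 nM) with blue fluorogenic substrate (80 uM final) in citrate/phosphate pH 5.9 with 10mM sodium taurocholate, 0.01% tween-20; 40 min RT, NaOH/glycine stop; fluorescence Ex 365/Em 440; AC50 from a titration from 0.6 nM upwards.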
# [2] = AP1 Signaling Pathway (AID 357; active = well fitted curve in either direction with a large enough effect, not every such curve was filed as active;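 note: ME-180 reporter cells stimulated with EGF at its EC50 level; % is set by controls: 0 for no effect and ±100 for the full control effect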); details: ME-180 AP-1-bla reporter, EGF-induced, beta-lactamase ratio, 5 h; at 7.69 µM (top of the series) unless noted
# Summary of the method: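 AP-1-bla ME-180 cells, Opti-MEM + 0.5% dialyzed FBS, plated overnight 37 °C. Cpd titration + EC50 EGF, 5 h 37 °C. CCF4 2.5 h RT; ex 405, em 460/530 ratio → %activity, AC50.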
# [3] = biological target: Cytochrome P450 1A2 (Homo sapiens) (UniProt P05177); assay: p450-cyp1a2 (AID 410; calls by dose curve; note: potency is the fitted concentration of half-maximal effect)
# Summary of the method: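 O-Demethylation of luciferin 6' methyl ether by human CYP1A2 is monitored as luciferase luminescence. Substrate sits at Km (100uM); enzyme is 20nM. Values are scaled to 57 uM furafylline as maximal inhibition.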
# [4] = NFAT Signaling Pathway (AID 444; active = well fitted curve in either direction with a large enough effect, not every such curve was filed as active;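 note: carbachol stimulus at about its EC50 of 1 µM final; % is set by controls: 0 for no effect and ±100 for the full control effect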); details: Jurkat NFAT-bla M1, carbachol, beta-lactamase ratio, 5 h; at 7.69 µM (top of the series) unless noted
# Summary of the method: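 Jurkat cells with NFAT-driven β-lactamase reporter and co-expressed M1 receptor, stimulated with carbachol (final 1 uM, ~EC50), compound titration, 5 h at 37 °C. CCF4 loaded 1 h at RT; 460/530 nm ratio gave %activity and AC50.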
# [5] = Stat Signaling Pathway (AID 446; active = well fitted curve in either direction with a large enough effect, not every such curve was filed as active;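 note: ME-180 cervical cancer cells given 40 pM IL-6 alongside compound; SIE-controlled beta-lactamase reporter measured as 460/530 nm FRET emission ratio; % is set by controls: 0 for no effect and ±100 for the full control effect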); details: ME-180 (cervical carcinoma) SIE beta-lactamase reporter, IL-6 stimulated, 5 h; at 7.69 µM (top of the series) unless noted
# Summary of the method: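 Emission at 460 and 530 nm (excitation 405 nm) reports SIE-controlled beta-lactamase in ME-180 cells. Cells received compound with 40 pM IL-6 for 5 hrs at 37 C; data scaled between 300 pM IL-6 and 125 nM JAK-inhibitor controls.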
# [6] = biological target: Glucocorticoid receptor (Homo sapiens) (UniProt P04150); assay: GR-GFP Redistribution (AID 450;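 active = compounds whose dose series gives a full or clear partial fitted curve of increased nuclear translocation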; note: potency is the fitted concentration of half-maximal effect); details: U2OS GR-GFP nuclear translocation, laser cytometry, 2 h
# [7] = biological target: Glucocorticoid receptor (Homo sapiens) (UniProt P04150); assay: GR-EFC Redistribution (AID 451; calls by dose curve; note: potency is the fitted concentration of half-maximal effect); details: CHO-K1 GR-EFC translocation, beta-gal luminescence, 2 h
# Summary of the method: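 CHO-K1 cells expressing nuclear EA and GR-ED fragments of b-gal; compounds titrated up to 46 uM final, 2 h at 37 C. GR nuclear translocation read as complemented b-gal luminescence after 1 h RT detection.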
# [8] = biological target: Mitogen-activated protein kinase 10 (Mus musculus) (UniProt Q61831); assay: JNK3 AlphaScreen Assay (AID 530; active = well fitted curve in either direction with a large enough effect, not every such curve was filed as active;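 note: kinase came from lysate of stimulated human HepG2 cells; signal reports phosphorylation of biotinylated GST-cJun 1-79 at Ser73 with 10 µM ATP; % is set by controls: 0 for no effect and ±100 for the full control effect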)
# Summary of the method: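 Activity was read by AlphaScreen after JNK3-containing HepG2 lysate (cytokine pre-activated) phosphorylated biotinylated GST-cJun with 10 uM ATP at room temperature. Phospho-Ser73 cJun antibody with Protein-A acceptor beads provided detection.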
# [9] = biological target: 3',5'-cyclic-AMP phosphodiesterase 4B (Homo sapiens) (UniProt Q07343); assay: qHTS Assay for Inhibitors of PDE-IV (AID 607; active = well fitted activation curve with a large enough effect in the main read-out, with a control signal flat, not every such curve was filed as active; note: % of control where 0% means no effect)
# Summary of the method: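 The readout is membrane depolarisation from a cAMP-sensing CNG channel, detected with a potential dye at ex 535/em 590. Cells were HEK293-derived (endogenous PDE-IV) at 1000 cells/well, titrated up to 22.9 uM final.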
# [10] = biological target: Cytochrome P450 3A4 (Homo sapiens) (UniProt P08684); assay: qHTS Assay for Inhibitors and Substrates of Cytochrome P450 3A4 (AID 884); note: potency is the fitted concentration of half-maximal effect; nearly all actives have a fitted effect of over 50% in size
# Summary of the method: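 Luminescent readout of luciferin produced by CYP3A4 (20 nM) dealkylation of Luciferin-PPXE, 25 uM (its KM). NADPH-driven reaction ran 60 min at RT after 10 min compound preincubation; data scaled to 57 uM ketoconazole as 100% inhibition.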
# [11] = biological target: Cytochrome P450 3A4 (Homo sapiens) (UniProt P08684); assay: qHTS Assay for Activators of Cytochrome P450 3A4 (AID 885); note: nearly all actives have a fitted effect of over 65% in size
# Summary of the method: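 Activators are scored by enhanced luminescence from CYP3A4 conversion of luciferin-PPXE (25uM, equal to KM) to luciferin, after 60 min at RT with an NADPH-regenerating system.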
# [12] = qHTS Assay for Lipid Storage Modulators (AID 1519; calls by dose curve); details: Drosophila S3 cells, BODIPY lipid droplet/cell ratio, laser cytometry, cells loaded with oleic acid
# Summary of the method: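 Cells seeded at 5,000 per well were treated with compounds over a concentration series and loaded with oleic acid (400 uM, as added). Lipid droplet fluorescence (488 nm excitation, 500-530 nm channel) was read by laser-scanning cytometry and normalized to 20 uM Triacsin C.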
# [13] = biological target: Dual specificity protein kinase CLK4 (Homo sapiens) (UniProt Q9HAZ1); assay: qHTS Assay for Inhibitors of CDC-like Kinase 4 (Kinase-Glo Assay) (AID 1770); note: % is set by controls: 0 for no effect and ±100 for the full control effect; nearly all actives have a fitted effect of over 65% in size
# Summary of the method: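 Clk4 25 nM, RS peptide 100 uM, ATP 1 uM, pH 7.5 Tris, 10 mM MgCl2, 2.5 mM DTT; 4.5 h RT; ATP depletion read by Kinase-Glo luminescence.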
# [14] = biological target: Dual specificity protein kinase CLK4 (Homo sapiens) (UniProt Q9HAZ1); assay: qHTS Assay for Inhibitors of CDC-like Kinase 4 (ADP-Glo Assay) (AID 1771); note: % is set by controls: 0 for no effect and ±100 for the full control effect; nearly all actives have a fitted effect of over 70% in size
# Summary of the method: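 Compounds are pin-transferred onto substrate mix (100 uM RS peptide, 1 uM ATP), then 25 nM Clk4 is added. After 1 hr at room temperature, ADP-Glo reagent runs 45 min, detection reagent 30 min, then luminescence is read.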
# [15] = biological target: Dual specificity protein kinase CLK4 (Homo sapiens) (UniProt Q9HAZ1); assay: qHTS Assay for Inhibitors of CDC-like Kinase 4 (ADP-FP Assay) (AID 1795);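 note: recombinant human CLK4 phosphorylating RS repeat peptide at 1 µM ATP; % is set by controls: 0 for no effect and ±100 for the full control effect; nearly all actives have a fitted effect of over 60% in size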
# Summary of the method: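 Kinase activity was followed as ADP output, converted from fluorescence polarization with a calibration curve. Reactions ran one hour at low ATP (1 uM) with RS peptide substrate.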
# [16] = biological target: Ubiquitin carboxyl-terminal hydrolase 1 (Homo sapiens) (UniProt O94782); assay: Inhibitors of USP1/UAF1: Pilot qHTS (AID 504865);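 note: rhodamine fluorescence freed from ubiquitin-rhodamine substrate followed over time; top concentration of the series differs between compounds; % is set by controls: 0 for no effect and ±100 for the full control effect; nearly all actives have a fitted effect of over 35% in size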
# Summary of the method: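 Enzyme-free wells gave the negative control, while test wells held 1nM USP1/UAF1 preincubated with compound for 15 min at room temperature. Ub-Rho at 150nM final started the reaction, and fluorescence at 480/540 nm was recorded kinetically.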
# [17] = Counterscreen qHTS for small molecule stabilizers of the endoplasmic reticulum resident proteome: GLuc-NoTag assay (AID 1508627);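 note: 0% = thapsigargin alone and -100% = DMSO vehicle control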
# Summary of the method: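 Counterscreen line: SH-SY5Y-GLuc-NoTag. Seed, 5 h; compound, 19 h; thapsigargin 100 nM, 4 h; 37C/5% CO2. Readout: secreted GLuc luminescence, coelenterazine 0.07x final, no lysis.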
# [18] = Confirmatory qHTS for small molecule stabilizers of the endoplasmic reticulum resident proteome: Secreted ER Calcium Modulated Protein (SERCaMP) assay (AID 1508628); note: potency is the fitted concentration of half-maximal effect; nearly all actives have a fitted effect of over 40% in size
# Summary of the method: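 Reporter secretion upon ER calcium depletion (100 nM thapsigargin, 4 h, 37C) is measured as medium luminescence with coelenterazine, after 16 h compound pretreatment of SH-SY5Y-GLuc-SERCaMP cells; primary at three concentrations up to 38.3 uM, follow-up at 11 (up to 76.6 uM).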
# [19] = Cell Viability qHTS for small molecule stabilizers of the endoplasmic reticulum resident proteome (AID 1508629); details: cell viability counter-screen, 100 nM thapsigargin for final 4 h
# Dual specificity protein kinase CLK4 (Homo sapiens), sequence (Q9HAZ1 whole entry, looked up): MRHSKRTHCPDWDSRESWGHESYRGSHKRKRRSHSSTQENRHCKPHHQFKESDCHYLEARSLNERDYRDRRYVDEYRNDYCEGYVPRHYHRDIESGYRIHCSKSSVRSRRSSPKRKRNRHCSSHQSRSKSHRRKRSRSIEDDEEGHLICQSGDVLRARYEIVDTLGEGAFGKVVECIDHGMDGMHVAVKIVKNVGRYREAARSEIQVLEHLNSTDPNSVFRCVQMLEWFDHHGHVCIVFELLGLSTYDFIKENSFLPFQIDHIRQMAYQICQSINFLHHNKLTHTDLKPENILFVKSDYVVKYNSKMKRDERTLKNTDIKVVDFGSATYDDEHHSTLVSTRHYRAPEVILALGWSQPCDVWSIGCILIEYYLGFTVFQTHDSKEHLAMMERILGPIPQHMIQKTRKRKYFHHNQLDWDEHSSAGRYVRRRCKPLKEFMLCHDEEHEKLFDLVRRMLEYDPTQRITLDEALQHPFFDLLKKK
# Glucocorticoid receptor (Homo sapiens), sequence (P04150 whole entry, looked up, the tested form may be a part): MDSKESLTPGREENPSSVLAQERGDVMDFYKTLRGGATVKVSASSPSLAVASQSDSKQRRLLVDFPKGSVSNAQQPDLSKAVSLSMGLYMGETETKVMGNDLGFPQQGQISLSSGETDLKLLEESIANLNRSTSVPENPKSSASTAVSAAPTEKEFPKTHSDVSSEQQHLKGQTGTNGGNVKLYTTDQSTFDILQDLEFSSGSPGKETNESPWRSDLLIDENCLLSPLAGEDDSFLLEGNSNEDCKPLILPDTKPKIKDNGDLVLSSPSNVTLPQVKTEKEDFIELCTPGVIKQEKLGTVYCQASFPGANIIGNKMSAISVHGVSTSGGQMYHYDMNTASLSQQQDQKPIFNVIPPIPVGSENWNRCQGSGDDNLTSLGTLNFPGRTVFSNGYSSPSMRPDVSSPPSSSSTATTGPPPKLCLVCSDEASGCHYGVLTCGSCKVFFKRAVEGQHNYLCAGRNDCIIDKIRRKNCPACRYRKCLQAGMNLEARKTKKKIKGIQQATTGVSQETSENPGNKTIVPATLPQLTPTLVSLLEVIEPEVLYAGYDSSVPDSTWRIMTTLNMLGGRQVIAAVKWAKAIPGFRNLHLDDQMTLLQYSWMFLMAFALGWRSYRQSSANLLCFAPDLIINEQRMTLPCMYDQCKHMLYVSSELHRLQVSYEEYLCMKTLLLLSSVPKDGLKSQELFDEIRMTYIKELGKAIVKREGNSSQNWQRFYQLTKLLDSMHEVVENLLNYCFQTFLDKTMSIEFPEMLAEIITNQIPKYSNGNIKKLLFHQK
# Cytochrome P450 3A4 (Homo sapiens), sequence (P08684 whole entry, looked up): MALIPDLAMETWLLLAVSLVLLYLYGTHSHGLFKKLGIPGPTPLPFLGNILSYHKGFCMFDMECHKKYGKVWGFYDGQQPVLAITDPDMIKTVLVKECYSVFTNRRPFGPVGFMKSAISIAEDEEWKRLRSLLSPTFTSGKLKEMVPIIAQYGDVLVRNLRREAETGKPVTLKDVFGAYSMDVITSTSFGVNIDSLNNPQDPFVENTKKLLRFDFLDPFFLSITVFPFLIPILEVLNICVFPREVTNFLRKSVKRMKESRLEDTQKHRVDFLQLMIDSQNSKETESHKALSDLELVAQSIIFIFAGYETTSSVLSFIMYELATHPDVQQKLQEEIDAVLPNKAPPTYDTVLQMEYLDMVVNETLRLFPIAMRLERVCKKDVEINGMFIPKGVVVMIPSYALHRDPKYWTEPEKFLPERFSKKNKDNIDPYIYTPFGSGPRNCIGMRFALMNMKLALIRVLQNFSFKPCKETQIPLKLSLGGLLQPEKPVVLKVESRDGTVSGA
# Lysosomal acid glucosylceramidase (Homo sapiens), sequence (P04062 whole entry, looked up): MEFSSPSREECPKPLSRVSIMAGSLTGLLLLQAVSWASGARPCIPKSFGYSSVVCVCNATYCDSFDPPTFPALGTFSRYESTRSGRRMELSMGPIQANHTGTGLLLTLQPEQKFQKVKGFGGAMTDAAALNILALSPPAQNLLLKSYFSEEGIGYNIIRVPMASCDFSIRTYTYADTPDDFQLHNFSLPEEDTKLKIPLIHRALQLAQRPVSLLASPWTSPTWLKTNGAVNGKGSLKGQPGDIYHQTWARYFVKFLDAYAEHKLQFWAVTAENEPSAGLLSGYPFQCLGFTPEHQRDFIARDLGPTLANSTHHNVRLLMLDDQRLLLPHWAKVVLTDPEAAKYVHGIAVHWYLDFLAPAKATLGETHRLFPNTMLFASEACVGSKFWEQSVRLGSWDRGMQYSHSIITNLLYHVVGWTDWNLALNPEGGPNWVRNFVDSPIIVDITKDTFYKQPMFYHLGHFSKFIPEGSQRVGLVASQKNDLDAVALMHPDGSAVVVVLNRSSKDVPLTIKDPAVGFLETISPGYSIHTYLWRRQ
# Cytochrome P450 1A2 (Homo sapiens), sequence (P05177 whole entry, looked up): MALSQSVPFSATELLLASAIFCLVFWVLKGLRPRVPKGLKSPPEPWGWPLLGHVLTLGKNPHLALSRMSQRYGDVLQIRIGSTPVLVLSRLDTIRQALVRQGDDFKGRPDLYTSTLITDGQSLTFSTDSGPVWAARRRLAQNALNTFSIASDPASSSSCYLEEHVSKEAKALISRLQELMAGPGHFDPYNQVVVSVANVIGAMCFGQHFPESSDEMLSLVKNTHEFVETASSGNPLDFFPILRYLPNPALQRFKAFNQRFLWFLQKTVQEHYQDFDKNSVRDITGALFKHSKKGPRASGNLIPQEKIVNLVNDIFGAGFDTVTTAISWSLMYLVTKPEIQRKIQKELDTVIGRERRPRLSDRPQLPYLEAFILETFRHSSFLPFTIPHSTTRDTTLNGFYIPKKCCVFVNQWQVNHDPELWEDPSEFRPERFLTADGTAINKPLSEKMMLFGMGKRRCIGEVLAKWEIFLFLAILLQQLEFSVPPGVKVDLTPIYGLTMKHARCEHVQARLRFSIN
# Ubiquitin carboxyl-terminal hydrolase 1 (Homo sapiens), sequence (O94782 whole entry, looked up): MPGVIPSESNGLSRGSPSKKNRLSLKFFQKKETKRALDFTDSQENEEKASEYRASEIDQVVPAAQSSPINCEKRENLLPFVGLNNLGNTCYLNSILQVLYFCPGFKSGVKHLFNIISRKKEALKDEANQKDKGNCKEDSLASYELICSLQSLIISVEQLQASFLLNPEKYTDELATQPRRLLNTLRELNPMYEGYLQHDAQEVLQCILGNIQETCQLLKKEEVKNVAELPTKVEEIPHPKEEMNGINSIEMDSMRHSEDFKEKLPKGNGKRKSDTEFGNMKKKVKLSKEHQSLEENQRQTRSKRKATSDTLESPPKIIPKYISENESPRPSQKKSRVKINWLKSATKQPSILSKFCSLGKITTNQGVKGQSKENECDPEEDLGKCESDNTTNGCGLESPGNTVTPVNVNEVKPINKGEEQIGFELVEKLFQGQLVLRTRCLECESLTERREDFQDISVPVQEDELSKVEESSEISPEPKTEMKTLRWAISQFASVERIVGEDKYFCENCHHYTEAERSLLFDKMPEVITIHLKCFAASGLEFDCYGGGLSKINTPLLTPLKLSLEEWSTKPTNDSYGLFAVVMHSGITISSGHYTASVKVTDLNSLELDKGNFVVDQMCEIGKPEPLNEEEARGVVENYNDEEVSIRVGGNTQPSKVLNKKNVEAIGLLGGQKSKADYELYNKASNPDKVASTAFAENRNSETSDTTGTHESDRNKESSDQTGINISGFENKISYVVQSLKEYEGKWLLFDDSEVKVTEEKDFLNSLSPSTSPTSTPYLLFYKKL
# 3',5'-cyclic-AMP phosphodiesterase 4B (Homo sapiens), sequence (Q07343 whole entry, looked up): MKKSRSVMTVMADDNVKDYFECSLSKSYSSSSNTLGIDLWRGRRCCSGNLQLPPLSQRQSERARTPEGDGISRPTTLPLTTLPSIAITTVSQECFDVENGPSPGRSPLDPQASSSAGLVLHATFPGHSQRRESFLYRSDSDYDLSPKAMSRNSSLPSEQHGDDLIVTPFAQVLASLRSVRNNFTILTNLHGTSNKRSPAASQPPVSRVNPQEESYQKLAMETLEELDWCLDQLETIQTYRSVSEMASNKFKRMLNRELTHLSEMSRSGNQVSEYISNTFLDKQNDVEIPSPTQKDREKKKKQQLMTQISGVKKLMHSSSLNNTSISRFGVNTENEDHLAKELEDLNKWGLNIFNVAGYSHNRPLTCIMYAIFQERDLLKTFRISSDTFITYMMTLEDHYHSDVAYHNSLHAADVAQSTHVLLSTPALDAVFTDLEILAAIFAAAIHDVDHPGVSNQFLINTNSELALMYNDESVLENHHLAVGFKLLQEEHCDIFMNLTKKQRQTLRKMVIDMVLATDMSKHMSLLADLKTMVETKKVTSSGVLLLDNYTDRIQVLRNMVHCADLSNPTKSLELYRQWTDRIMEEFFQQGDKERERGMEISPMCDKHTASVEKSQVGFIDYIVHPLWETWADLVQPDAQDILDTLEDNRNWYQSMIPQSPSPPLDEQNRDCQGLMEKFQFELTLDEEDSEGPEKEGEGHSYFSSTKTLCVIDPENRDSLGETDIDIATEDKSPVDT
smiles,measurement,setting,value
Cc1nc2cnc(N3CCNCC3)nc2n(Cc2cccs2)c1=O,Potency,[1],> 11.4 µM (inactive)
same,"activity change, negative = inhibition",[2],-0.143% (inactive)
same,Potency,[3],0.631 µM (active)
same,"activity change, negative = inhibition",[4],6.53% (inactive)
same,"activity, negative = inhibition",[5],3.44% (inactive)
same,Potency,[6],> 9.22 µM (inactive)
same,Potency,[7],> 46 µM (inactive)
same,outcome,[8],inactive
same,Potency,[9],inactive
same,Potency,[10],3.16 µM (active)
same,Potency,[11],inactive
same,"activity change, negative = inhibition",[12]; at 57.5 µM (top of the series),6.29% (inactive)
same,max response,[12]; measured here: cell count channel max response,24.4%
same,max response,[12]; measured here: lipid channel max response,28.9%
same,Potency,[13],inactive
same,Potency,[14],inactive
same,Potency,[15],inactive
same,Potency,[16],inactive
same,Potency,[17],inactive
same,Potency,[18],25.1 µM (active)
same,max response,[19],3.08% (inactive)
